LASV entry inh: blocks Lassa virus binding to or entry into cells | Lassa virus pseudotype entry inhibition, cell reporter | Potency, µM (top dose mostly 37.9 µM), for inactives: at the top dose activity change, negative = inhibition, hits mostly inhibitors | actives 1.2% (n = 300,000) | AID 540256; calls by dose curve; tested in HEK293 cells; also: potency is read from the fitted curve at half-maximal effect; nearly all actives have a fitted effect of over 50% in size
MARV entry inh: Marburg virus entry inhibition | actives 1.8% (n = 300,000) | Potency, µM (highest dose often 37.8 µM), without a hit: at the top dose activity change, negative = inhibition, usual class: inhibitors | Marburg virus pseudotyped entry inhibition, cell reporter; calls by dose curve; tested in HEK293 cells; also: potency is read from the fitted curve at half-maximal effect
HCMV inh: blocks human cytomegalovirus replication. HFF cells, HCMV-luciferase reporter, 72 h; stronger effect = lower value. activity change, negative = inhibition, % at 57.5 µM. actives 4.5% (n = 410,000); in the data active = activity change below about -60%; inconclusive = no clear call, values can overlap the other calls; inactive = above about -39%
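Compounds were evaluated in HFFs infected with an HCMV luciferase reporter virus (MOI 1 PFU/cell). Luciferase in lysates collected 72 h post infection served as the replication measure.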
Pf growth 96h: inhibits malaria parasite growth, 96 h. P. falciparum luciferase reporter growth, 96 h. Potency, µM (top dose mostly 28.7 µM), for inactives: at the top dose activity change, negative = inhibition, usual class: inhibitors. actives 6.9% (n = 320,000). AID 504834; also: potency is read from the fitted curve at half-maximal effect
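P. falciparum expressing integrated firefly luciferase, in erythrocytes at 2% hematocrit, 0.05% parasitemia, incubated with compounds 96 h at 37 C, 5% CO2. Growth inhibition read as loss of luminescence; two-generation exposure targets delayed-death apicoplast inhibitors.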
Pf growth 48h: inhibits P. falciparum growth in the first generation, 48 h; P. falciparum luciferase growth in erythrocytes, 48 h; Potency, µM (doses to about 28.7 µM), for inactives: top-dose activity change, negative = inhibition, actives largely listed as inhibitors; actives 5.9% (n = 310,000); also: potency is read from the fitted curve at half-maximal effect
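Here the parasites carry a stable luciferase gene and grow inside erythrocytes in Albumax-based RPMI medium with compound for one erythrocytic cycle. Activity is scored as loss of luminescent signal.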
HCV inhibitor: inhibitors of hepatitis C virus infection. actives 3.4% (n = 340,000). AID 651820. Potency, µM (doses to about 41.8 µM), for inactives: at the highest dose activity change, negative = inhibition, most hits filed as inhibitors. Huh7.5.1 HCVcc-Cre infection, luciferase reporter, 44 h; also: potency is read from the fitted curve at half-maximal effect
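Whole-lifecycle infectious HCVcc-Cre system; cells 1,000/well, compound then virus (~0.5 moi) added 4 h after plating, 44 h culture. Luciferase read 15 sec following 15 min substrate incubation, room temp.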
Starred values were filed as active, the others as inactive; ? = inconclusive; . = not tested or not shown; [ ] = another dose, or the depositor's remark. A selection: hits, their analogues and other compounds. The true share with any hit is near 14%. Unless noted, calls follow the shape of the dose curve; as a rule, active = well fitted inhibition curve with a large enough effect; inconclusive = small, poorly fitted or top-dose-only effect, or another doubt; inactive = no such curve, though single readings can be large or run the other way. % is scaled to controls: 0 for no effect and ±100 for the full control effect.

SMILES	LASV entry inh	MARV entry inh	HCMV inh	Pf growth 96h	Pf growth 48h	HCV inhibitor
O=C(Nc1ccc(C(=O)N2CCN(c3ccncc3)CC2)cc1)c1ccc(Br)o1	.	.	-29.8	.	.	.
COc1ccccc1C(=O)ON=C1c2ccccc2-c2ccccc21	?	?	-4.9	1.65µM*	3.5%	?
CCCCCOc1ccc(NC(=O)c2cc(SC)ccc2Cl)cc1	8.0%	-1.3%	-60.2*	29.6%	-23.0%	?
CCC(C(=O)OCc1csc(CC(=O)Nc2ccccc2C)n1)c1ccccc1 (stereo not drawn)	.	.	-4.0	?	11.7µM*	-23.8%
O=C(O)c1ccc2c(=O)n3cc(C(=O)c4ccccc4O)cc(Cl)c3nc2c1	.	.	-79.8*	?	-6.5%	9.2%
Cc1ccc2nsnc2c1S(=O)(=O)N(Cc1ccco1)Cc1cc2ccc(C)c(C)c2[nH]c1=O	?	1.58µM*	-85.3*	-1.1%	14.7%	2.2%
Cc1ccc(-c2onc(C)c2C)cc1S(=O)(=O)N1CCCCC1	-26.2%[46.1 µM]	.	?	.	.	.
O=C(CNCc1ccc(F)cc1)Nc1cc(S(=O)(=O)N2CCOCC2)ccc1Cl	.	.	-19.5	.	.	?
CN(C(=O)COc1ccc2ccc(=O)oc2c1)C1CCS(=O)(=O)C1 (stereo not drawn)	.	.	?	?	-1.9%	5.7%
CCN(Cc1ccccc1)C(=O)CCS(=O)(=O)c1ccc2c(c1)n(C)c(=O)c(=O)n2C	.	.	?	3.7µM*	-27.9%	-5.1%
Cc1noc(C(=O)NCc2ccccc2)c1Cl	.	.	-31.0	-1.2%	.	-6.5%
CC(C)NC(=O)Cn1nnc(-c2ccccc2)c1COc1ccc2ccccc2c1	.	.	1.0	.	.	.
CN(C)c1ccc(CNC(=O)c2ccc(Cn3c(SCc4ccccc4)nc4cccnc43)cc2)cc1	.	13.6%[46.1 µM]	19.9	.	.	.
O=C1NC(Cc2ccc(O)cc2)c2nc3cc(F)ccc3c(=O)n2-c2cc(Cl)ccc21 (stereo not drawn)	.	.	13.8	.	.	0.2%
Oc1ccc(C2=NN(c3ccccc3)C(c3ccc(F)cc3)C2)cc1 (stereo not drawn)	11.2µM*	?	21.6	?	9.28µM*	10µM*
Cc1ccc(C)c(N2CCN(C(=O)c3c4c(nc5ccccc35)C(=O)N(C3CCCCC3)C4)CC2)c1	19.3%[46.1 µM]	.	41.6	.	.	.
COCCN1CCCC(CNCc2cn(C)nc2-c2ccc(Oc3ccccc3)cc2)C1 (stereo not drawn)	.	.	?	?	6.57µM*	14.1µM*
Cc1nc(SCc2ccccc2F)c2oc3ccccc3c2n1	?	?	?	8.28µM*	?	14.5%
COc1cc(SC)ccc1C(=O)Nc1ccc(Cl)cn1	?	1.12µM*	-74.9*	?	-1.5%	6.8%
CCOC(=O)c1cnc(SCc2nc(N)nc(Nc3ccc(C)cc3)n2)nc1N	?	-26.3%	-87.8*	.	?	-10.6%
Cc1ccc(Sc2cc(C(F)(F)F)nc(N(C)C)n2)cc1	15.8%	27.2%	-5.7	23.6%	-1.7%	-0.7%
Cc1cc(N2CCN(C)CC2)ccc1NC(=O)c1cccc(S(=O)(=O)N2CCc3ccccc3C2)c1	?	?	?	10.4µM*	?	?
O=C(c1cc(-c2ccccn2)nc2c(Cl)cccc12)N1CCN(S(=O)(=O)c2ccccc2)CC1	-18.8%	-44.6%	118.5	-15.6%	10.4µM*	14.8%
CCOC(=O)c1c(CNc2ccncc2)n(C)c2cc(Br)c(O)cc12	-3.8%	24.3%	-25.8	-0.3%	0.329µM*	5.3%
O=[N+]([O-])c1cccc(SSc2cccc([N+](=O)[O-])c2)c1	3.5%[46.1 µM]	?	-31.7	.	.	?
SMILES	LASV entry inh	MARV entry inh	HCMV inh	Pf growth 96h	Pf growth 48h	HCV inhibitor
N#Cc1cc(N2CCCCC2)c([N+](=O)[O-])cc1C#N	2.1%	3.3%	-64.3*	?	2.8%	19.9%
COc1ccc(-c2cc(C)no2)cc1S(=O)(=O)N1CCN(c2ccccc2F)CC1	?	.	?	-20.5%	-25.3%	7.08µM*
O=C(NCc1cccs1)C1CCCN(S(=O)(=O)c2cccs2)C1 (stereo not drawn)	0.3%	-2.7%	14.4	.	-5.6%	-12.2%
CN(C)CCNc1oc(COc2ccc(-c3ccccc3)cc2)nc1C#N	?	?	-20.9	.	?	10µM*
COc1cc(Nc2nn(-c3ccc(OC(F)(F)F)cc3)nc2C(C)=O)cc(OC)c1	-3.5%[46.1 µM]	3.0%[46.1 µM]	-24.4	.	.	.
CC(C)(C)c1ccc(/C=N/Nc2cccc(C(=O)O)c2)cc1	.	.	159.8	7.4%	339.1%	14.4%
Cc1ccsc1C(=O)OCC(=O)N1C(C)CCCC1C (stereo not drawn)	.	.	26.4	.	.	2.5%
O=C(COc1ccc(-c2ccccc2)cc1)N/N=C/c1cc(O)ccc1Br	1.2%	5.8%	-61.0*	8.28µM*	-7.7%	-14.9%
COc1ccccc1[C@@H]1C(c2ccccc2)=NN(c2ccc(Br)cc2)[C@H]1C(=O)N1CCOC1=O	.	.	-18.8	.	.	-28.3%
Cc1ccccc1C1=NOC2CN(C(=O)/C=C/c3ccccc3)CC12 (stereo not drawn)	.	.	-11.0	.	.	.
CN(C)C1=NC[C@H](Cc2ccccc2)N1CC1CCCCCC1	.	.	-3.9	?	11.7µM*	?
Cc1ccc(SCc2cc(=O)[nH]c(Nc3nc(C)c4ccc(C)cc4n3)n2)cc1	?	?	-17.3	?	48.3%	1.8%
CCOC(=O)CCN1C(=O)[C@H]2[C@H]3[C@H](O)[C@H](O)C/C(=N\OCC(C)C)[C@@H]3CC[C@H]2C1=O	.	-10.9%[14.2 µM]	.	.	.	.
COc1ccc(/C=N/Nc2nc(-c3cccnc3)nc3ccccc23)cc1OC	-23.9%[46.1 µM]	?	-11.5	?	6.57µM*	-22.6%
C=CCOC(=O)C1=C[C@@H](c2cn(C(C)=O)c3ccccc23)C[C@@H](OCc2ccc(CO)cc2)O1	.	.	0.4	.	.	-8.0%
O=C(Nc1ccc(Cl)c(S(=O)(=O)N2CCCCC2)c1)c1ccncc1	-26.6%	?	-77.3*	7.38µM*	?	8.91µM*
Cc1cc(C(=O)Nc2nc(C)c(C(=O)N(C)C)s2)ccc1[N+](=O)[O-]	10µM*	?	-36.3	?	179.0%	16.3%
Cc1cccc(N2CCN(C(=O)c3ccc(CS(=O)Cc4ccc(Cl)cc4)o3)CC2)c1C (stereo not drawn)	.	.	?	30.6%	3.3%	?
Cc1nc2ncnn2c(C)c1CCC(=O)NC(C)CCc1ccco1 (stereo not drawn)	4.9%	5.6%	28.2	11.7µM*	9.7%	14.3%
CCN(CC)CCCNc1sc(S(=O)(=O)c2ccccc2)nc1S(=O)(=O)c1ccc(Cl)cc1	-33.0%[46.1 µM]	?	-74.5*	.	.	.

Screening data: PubChem, National Center for Advancing Translational Sciences (NCATS)
